# Assay results from PubChem BioAssay (NCATS).
# Results filed as inconclusive are left out. Where a call stands in place of a potency, no number is given. Active and inactive are the calls of the source. Calls come from the whole dose curve; as a rule, active = well fitted inhibition curve with a large enough effect; inconclusive = small, poorly fitted or top-dose-only effect; inactive = no such curve, though single readings can be large or run the other way.
# Target: Chromobox protein homolog 1 (Homo sapiens) (UniProt P83916)
# Sequence (P83916 whole entry, looked up): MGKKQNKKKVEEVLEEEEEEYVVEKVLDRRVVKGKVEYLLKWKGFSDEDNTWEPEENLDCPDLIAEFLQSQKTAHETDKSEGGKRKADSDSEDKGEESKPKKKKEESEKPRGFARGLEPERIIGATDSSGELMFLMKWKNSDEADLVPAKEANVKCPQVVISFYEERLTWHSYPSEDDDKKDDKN
# Assay: qHTS Validation Assay for Inhibitors of HP1-beta Chromodomain Interactions with Methylated Histone Tails (AID 488953); note: nearly all actives have a fitted effect of over 50% in size
# Settings: HP1-beta chromodomain / methylated histone peptide binding assay; series mostly up to 114 µM
# Excerpt: As our understanding of epigenetics expands, it is becoming clear that players in this field are potential targets for drug development. This area of epigenetic therapy has established applications for the treatment of cancer and neurological diseases. We have been involved in this field for a number of years and have performed high-throughput screens to identify the first small molecule inhibitors of protein methyltransferases. These methyltransferases target multiple substrates, and thus regulate many arms of an epigenetic pathway. The methylation of different substrates often generates docking sites for effector proteins that harbor binding domains (chromo, tudor, PHD, MBT and ANK repeats).
# It has been proposed that the binding sites generated for different proteins by these post-translational modifcations mediate downstream effects on chromatin. Consistent with this theory, di- and tri-methylation of histone H3K9 facilitates the binding of heterochromatin protein HP1. The HP1 protein harbors a chromodomain that is responsible for the methyl-dependent interaction between HP1 and lysine 9 of histone H3. HP1 was first described in flies as a heterochromatin associated protein that can regulate gene silencing. It harbors a chromodomain that binds H3K9me3. In addition, it harbors a chromoshadow domain that interacts with a large number of proteins that are involved in heterochromatin formation and gene repression. There are three highly related HP1 isoforms. All three variants are associated with pericentric heterochromatin and it is not clear whether they have specific or redundant functions. MPP8 is also involved in the repression of gene in euchromatic regions (unpublished data) and like HP1 its chromodomain binds H3K9me3. MPP8 harbors an ankyrin repeat region that is likely involved in binding and recruiting interacting proteins with transcriptional repressive function, much like the chromoshadow domain of HP1 does.
# We hypothesize that by inhibiting specific protein-protein interactions we will be able to develop compounds that block a single arm of an epigenetic pathway. The specificity attained by blocking a single protein-protein interaction will be far greater than that attained by blocking the enzyme that regulates one of many interactions.
# Low-affinity protein-protein interactions (Kd in the single- to double-digit micromolar range) such as those discussed here have been very difficult to assay by traditional techniques such as fluorescence polarization or fluorescence resonance energy transfer. We have developed a sensitive chemiluminescence-based assay (Quinn, et al. 2009), which serves as the starting point for this project.
# The following is a validation assay to identify lead compounds that can block methyl-dependent protein-protein interactions (specifically HP1-beta), which can be used as probes to analyze these methyl-driven interactions and perhaps even developed into targeted epigenetic therapies.
# Assay Provider: Mark T. Bedford, MD Anderson
# Screening Center PI: Austin, C.P.
# Screening Center: NIH Chemical Genomics Center [NCGC]
# To each well, 2 uL of HP1-beta protein (final 50 nM) and 1 uL biotinylated histone peptide trimethylated at Lys9 [b-H3(1-18)K9me3] (final 50 nM) was added in 1x PBS buffer, pH 7.4, containing 0.01% Tween-20 using a nanoliter dispenser. Formation of a protein-peptide complex proceeded at room temperature for 30 min. A Kalypsys pin-tool was employed to transfer 23 nL of library compound solution in DMSO to each well. Aurintricarboxylic acid (ATA) was used as an intraplate control with a 12-point titration in duplicate. Following a 30 min incubation of the protein-peptide complex with compounds at room temperature, a mixture of 40 ug/mL each streptavidin-coated donor and nickel chelate acceptor AlphaScreen beads (final 10 ug/mL) was added in a 1 uL dispense for a final volume of 4 uL. Plates were incubated protected from the light for 30 min at room temperature. […]
# Potency is the fitted concentration of half-maximal effect.
row,SMILES,Potency
1,NC(=O)c1ccc2[nH]ccc2c1,inactive
2,CC1CC2C3CCC4=CC(=O)C=C[C@]4(C)[C@@]3(F)[C@@H](O)C[C@]2(C)[C@@]1(O)C(=O)CO (stereo not given in full),inactive
3,O=C(O)C1CCCN(CCC=C(c2ccccc2)c2ccccc2)C1 (stereo not given),inactive
4,CCN1CCCC1CNC(=O)c1cc(S(N)(=O)=O)ccc1OC (stereo not given),inactive
5,CCN(CC)CCn1c(=O)c(Cc2ccc(OC)cc2)nc2ccccc21,inactive
6,CC1=C(C(=O)O)N2C(=O)[C@@H](NC(=O)C(N)c3ccccc3)[C@H]2SC1 (stereo not given in full),inactive
7,Cc1ccc(S(=O)(=O)N[C@@H](Cc2ccccc2)C(=O)CCl)cc1,inactive
8,OCc1ccc(-c2nn(Cc3ccccc3)c3ccccc23)o1,39.8 µM (active)
9,COc1cc2ncnc(Nc3cccc(Cl)c3)c2cc1OC,inactive
10,CCCCS(=N)(=O)CCC(N)C(=O)O (stereo not given),inactive
11,CC(C)NCC(O)c1ccc(NS(C)(=O)=O)cc1 (stereo not given),inactive
12,CCN(CC)CC#CCOC(=O)C(O)(c1ccccc1)C1CCCCC1 (stereo not given),inactive
13,NC(=O)c1cccc(N)c1,inactive
14,CC(=O)[C@H]1CC[C@H]2[C@@H]3CCC4=CC(=O)CC[C@]4(C)[C@H]3CC[C@]12C,inactive
15,N[C@@H](Cc1ccc(O)c(O)c1)C(=O)O,31.6 µM (active)
